Experimental data published in PubChem BioAssay AID588590 (National Center for Advancing Translational Sciences (NCATS), 2011).
Hit rate of the full screen: of about 390,000 compounds, about 4,000 (1%) were called active. Not shown: some 7% with an inconclusive outcome. This is one part of a sample in which actives are shown more often than they occur. Calls follow the shape of the dose curve; as a rule, active = well fitted inhibition curve with a large enough effect; inconclusive = small, poorly fitted or top-dose-only effect, or another doubt; inactive = no such curve, though single readings can be large or run the other way.

What follows are compounds tested against DNA polymerase iota (Homo sapiens) (UniProt Q9UNA4) (assay: qHTS for Inhibitors of Polymerase Iota). Details: Pol iota fluorescent replication assay, 10 min; series mostly up to 115 µM; activity, negative = inhibition: at the top concentration.
Sequence of DNA polymerase iota (Homo sapiens) (Q9UNA4 whole entry, looked up): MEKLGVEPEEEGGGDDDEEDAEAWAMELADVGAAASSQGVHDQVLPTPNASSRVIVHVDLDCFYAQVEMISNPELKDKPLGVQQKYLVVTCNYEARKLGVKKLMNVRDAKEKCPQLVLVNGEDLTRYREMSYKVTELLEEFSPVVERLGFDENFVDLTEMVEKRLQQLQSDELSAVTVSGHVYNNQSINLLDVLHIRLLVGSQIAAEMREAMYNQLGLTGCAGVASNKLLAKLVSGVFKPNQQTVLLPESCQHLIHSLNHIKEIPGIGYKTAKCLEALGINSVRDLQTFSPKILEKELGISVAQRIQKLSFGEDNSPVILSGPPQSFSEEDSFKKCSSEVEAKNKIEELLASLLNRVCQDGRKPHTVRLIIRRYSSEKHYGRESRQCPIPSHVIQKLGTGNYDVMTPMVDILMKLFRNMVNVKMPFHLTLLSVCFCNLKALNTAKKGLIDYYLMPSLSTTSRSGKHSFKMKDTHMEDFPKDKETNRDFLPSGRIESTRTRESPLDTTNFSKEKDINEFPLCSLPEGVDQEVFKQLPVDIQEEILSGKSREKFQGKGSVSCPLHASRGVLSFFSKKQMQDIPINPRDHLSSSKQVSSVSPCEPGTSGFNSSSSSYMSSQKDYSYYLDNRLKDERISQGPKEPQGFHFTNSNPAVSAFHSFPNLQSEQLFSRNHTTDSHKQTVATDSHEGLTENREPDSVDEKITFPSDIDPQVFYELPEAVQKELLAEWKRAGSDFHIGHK
Summary of the method: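 Fluorescent replication assay read twice, at 0 min and 10 min after adding 50 nM (final) substrate. Enzyme (10 nM) and compounds were first incubated 15 min at room temperature; enzyme-free buffer wells were negative controls.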
Potency is read from the fitted curve at half-maximal effect.

activity, negative = inhibition, inactive:
CCN(CC)CCNC(=O)Cn1ncc2c3ccccc3n(Cc3ccccc3C)c2c1=O 20.6%
COc1cc2c(cc1OC)C(COc1ccc(F)cc1)N(C(=O)c1ccccc1F)CC2 (stereo unspecified) 3.48%
COc1ccc(-c2cc(C(=O)NCc3cc(OC)c(OC)c(OC)c3)[nH]n2)cc1 10.4%
CCn1c(C(=O)Nc2cc(Cl)ccc2C)cc2sc(Cl)cc21 36.3%
COc1ccccc1N1CCN(C(=O)C2Cc3ccccc3CN2C(=O)c2ccco2)CC1 (stereo unspecified) -9.63%
Cc1ccc(NC(=O)Cc2ccc(NC(=O)N3CCCCc4ccccc43)cc2)cc1 11.6%
COc1cc(OC)cc(C(=O)Nc2ccc3nc(Nc4cccc(C(F)(F)F)c4)cc(C)c3c2)c1 13.8%
Cc1ccc(-c2nc(Cn3c(=O)cc(-c4ccccc4)c4c(C)nn(C)c43)c(C)o2)cc1 -6.95%
CC(=O)Nc1ccc(NC(=O)C2CCCN2S(=O)(=O)c2cccc(C(F)(F)F)c2)cc1 (stereo unspecified) 22.6%
O=C(CN1C(=O)c2cccc3cccc1c23)Nc1ccccc1 120%
CCOc1cc(C(=O)O)ccc1OCCOc1ccccc1 21.3%
CCOc1ccccc1NC(=O)CN1CCN(S(=O)(=O)c2ccc(Br)cc2)CC1 3.35%
Cc1ccc(C=O)cc1Cl 27.8%
Cc1cccc(N(C(=O)c2sc(C)nc2C)C(C(=O)NCC2CCCO2)c2ccccc2)c1 (stereo unspecified) 159%
CCCN1C(=O)C(NS(=O)(=O)c2ccc(N)cc2)(C(F)(F)F)C(C(=O)OC)=C1C (stereo unspecified) 21.5%
C=Cc1ccc(Cn2c(C(=O)OC)cc3sc(C)cc32)cc1 30%
CCCCc1nn2c(=O)cc(COC(=O)c3ccccc3NC(=O)C(C)(C)C)nc2s1 2.84%
CCN1CCN(C(c2ccc(C)cc2)c2c(O)cc(C)n(Cc3ccco3)c2=O)CC1 (stereo unspecified) 24.1%
CO[C@H]1O[C@@H]2O[C@@]3(C)CC[C@@H]4[C@@H](C)CC[C@@H]([C@H]1C)[C@@]24OO3 3.25%
C=CCn1c(SCC(=O)NCC2CCCO2)nc2sc(C)c(C)c2c1=O (stereo unspecified) 22.8%
COc1ccc(N2CCN(C3CC(=O)N(c4ccc5c(c4)OCCO5)C3=O)CC2)cc1 (stereo unspecified) -17.7% [at 58.9 µM]
Cc1ccc(NC(=O)Cn2nnc3sc4c(c3c2=O)CCC(C)C4)cc1 (stereo unspecified) 20%
O=C(CCSCc1ccccc1F)N1CCN(c2ccc(Cl)cc2)CC1 5.1%
O=C(NC(=S)Nc1ccc(Cl)c(C(=O)O)c1)c1cncc(Br)c1 -13.8%
Cc1cccc(OCC(=O)NCCNC(=O)c2cccnc2)c1 -19.7%
COc1ccccc1CCNC(=O)c1cccn1-c1nnc(N2CCCCC2)s1 3.68%
Cn1c(SCC(=O)N2CCCc3ccccc32)ncc(C(=O)Nc2ccc(F)cc2)c1=O 17.9%
Cc1ccc(-c2nnc(Nc3ccc(OCC(N)=O)cc3)c3ccccc23)cc1S(=O)(=O)NCC1CCCO1 (stereo unspecified) -5.22%
CCCCNC(=O)c1c[nH]c2ccc(S(=O)(=O)Nc3ccc(OCC)cc3)cc2c1=O -18.8%
O=C(CCc1nnc2ccc(NCc3ccco3)nn12)Nc1cc(F)ccc1F -12.4%
COc1cc2nc(N3CCCN(C)CC3)nc(NC(C)C)c2cc1OC 35.2%
CCOC(=O)c1scc(-c2ccccc2)c1S(=O)(=O)Nc1ccccc1F -22.6%
COc1ccc(-c2cn3nc(N4CCCC(C(=O)NCCCOC(C)C)C4)sc3n2)cc1 (stereo unspecified) 23.1%
Cc1ccc(Nc2nnc(-c3ccc(C)c(S(=O)(=O)N4CCCCC4)c3)c3ccccc23)cc1 17.1%
O=C(Nc1ccccc1Cl)N1CCC(CN2CCCCC2)CC1 -15.7%
CC(C)CC(NS(=O)(=O)c1ccc2c(c1)oc(=O)n2C)C(=O)NCc1ccccc1Cl (stereo unspecified) -6.47%
CN(C)C(CNC(=O)c1cccc(C#N)c1)c1ccco1 (stereo unspecified) -7.23%
O=C(CN1C(=O)CCn2nc(-c3ccccc3)cc21)NCc1ccccc1 15.2%
Cc1ccccc1NC(=O)Cn1c(=O)n(Cc2ccco2)c(=O)c2ccc(C(=O)NC3CCCC3)cc21 11.1%
CCc1ccc(N2CC(C(=O)Nc3ccc(S(=O)(=O)Nc4nccs4)cc3)CC2=O)cc1 (stereo unspecified) 7.88%
CSc1ccc(CCNC(=O)c2cnn(-c3ccccc3)c2-n2cccc2)cc1 8.13%

Potency, active:
CCOc1ccccc1CNC(=O)Nc1cn(CC(C)C)c(=O)c2ccccc12 39.8 µM
COc1cc(N/C=C2\CC(=O)NC(C)=C2C#N)cc(OC)c1OC 10 µM
CCCN1CCN(C(=O)Cn2ncc3ccccc32)CC1 39.8 µM
O=C(c1[nH]ncc1-c1ccc(Cl)cc1)C1CO1 (stereo unspecified) 56.2 µM
COc1ccccc1NC(=O)CN1C(=O)c2ccccc2Sc2ccc(C(=O)N3CCCC3)cc21 79.4 µM
CC(=O)Nc1ccc(S(=O)(=O)NC2(C(F)(F)F)C(=O)NC(C)=C2C#N)cc1 (stereo unspecified) 22.4 µM
O=C1CCCC(O)=C1N=Nc1ccc2ncsc2c1 39.8 µM
CC(=O)N(C1=C(Cl)C(=O)c2ccccc2C1=O)c1ccc(C(=O)O)cc1 3.16 µM
CC(=O)c1ccc(S(=O)(=O)Nc2ccc(-c3ccc4nncn4n3)cc2)cc1 50.1 µM
Cc1ccc(-c2nn(-c3ccccc3)cc2/C=C2\SC(=S)N(CCCCCC(=O)O)C2=O)o1 89.1 µM
